# Data as given in PubChem BioAssay (Tox21).
# Where “and” joins values, the source holds several entries; their conditions need not be identical. Equal values may be shown once. Values without a mark were called inactive. Records with an inconclusive call do not appear. Entries that show only a call come without a potency. Calls of active or inactive are those of the source. Unless noted, calls follow the shape of the dose curve; as a rule, active = well fitted curve in the direction sought with a large enough effect in the repeat runs; inconclusive = weak or mixed curves; inactive = no such curve, though single readings can be large; an effect the other way counts as inactive or inconclusive.
# What was measured:
# [1] = qHTS assay to identify small molecule agonists of H2AX (AID 1224845; active = well fitted activation curve with a large enough effect in the signal ratio in the repeat runs, not every such curve was filed as active; the % refers to the signal ratio)
# In short: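 Wild-type CHO-K1 cells plated overnight, then exposed 3 hr at 37C to compounds at 15 concentrations (0.76% DMSO). Lysed, then HTRF anti-pH2AX(S139)-cryptate/anti-H2AX-d2 detection after 24 hr at room temperature; emissions 665 and 620 nm.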
# [2] = qHTS assay to identify small molecule agonists of the hypoxia (HIF-1) signaling pathway (AID 1224846; active = well fitted activation curve with a large enough effect in the signal ratio in the repeat runs, not every such curve was filed as active; the % refers to the signal ratio)
# In short: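 Measured by blue/green FRET after loading CCF4-AM: beta-lactamase expressed from a hypoxia response element in ME-180 cells. Test agents were delivered in DMSO and left 17 hrs; cells had been plated 5 hrs earlier in low-serum (0.5% dialyzed FBS) medium.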
# [3] = qHTS assay to identify small molecule agonists of H2AX - cell viability counter screen (AID 1224847; calls by dose curve; also: nearly all actives have a fitted effect of over 30% in size; also: potency is read from the fitted curve at half-maximal effect; as to activity change, negative = cytotoxicity: top concentration of the series differs between compounds)
# In short: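 After overnight plating of 1000 CHO-K1 cells per well, a 15-concentration compound series was applied for 3 hr at 37C. Luminescence from CellTiter-Glo, read following 30 min at room temperature, reflected cell viability.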
# [4] = qHTS assay to identify small molecule antagonists of the estrogen related receptor (ERR) signaling pathway from Tox21 library (AID 1224848); also: nearly all actives have a fitted effect of over 50% in size
# In short: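 Cells: ERR line, 2,000/well; 6 h preincubation 37 C/5% CO2. Cpd in DMSO via pin tool; 18 h, 37 C. ONE-Glo, 30 min RT, luminescence.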
# [5] = qHTS RealTime-Glo MT Cell Viability Assay in HepG2 cells - 24 hour (AID 1224867); also: nearly all actives have a fitted effect of over 50% in size
# In short: (§1)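 Cells + NanoLuc/prosubstrate dispensed (600 cells/well) → 5 h at 37 C/5% CO2 → compounds in DMSO transferred → 40 h incubation at 37 C, luminescence read at 0, 8, 16, 24, 32, 40 h.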
# [6] = qHTS RealTime-Glo MT Cell Viability Assay in HEK293 cells - 32 hour (AID 1224868); also: top concentration of the series differs between compounds; nearly all actives have a fitted effect of over 50% in size
# In short: (§2)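 Tox21 10K qHTS, HEK293, 600 cells/well, RealTime-Glo reagent co-dispensed with cells; 5 h preincubation, compound by pintool, 37 C, luminescence at 0–40 h.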
# [7] = A CellTox Green Cytotoxicity Assay to monitor cytotoxicity in HEK293 cells - 0 hour (AID 1224869); also: nearly all actives have a fitted effect of over 50% in size
# In short: (§3)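 Each value comes from one timepoint of a single continuous run in which HEK293 cells with CellTox Green were exposed to compound for up to 40 h at 37 C, dye fluorescence rising with cell death.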
# [8] = qHTS RealTime-Glo MT Cell Viability Assay in HepG2 cells - 40 hour (AID 1224870); also: nearly all actives have a fitted effect of over 50% in size
# In short: (§4)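 HepG2 cells mixed with RealTime-Glo MT reagents (NanoLuc plus cell-permeant prosubstrate) were seeded at 600 cells/well, incubated 5 h at 37 C/5% CO2, then pinned with compounds in DMSO; nonlytic luminescence tracked viability during 40 h treatment.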
# [9] = A CellTox Green Cytotoxicity Assay to monitor cytotoxicity in HEK293 cells - 40 hour (AID 1224871); also: nearly all actives have a fitted effect of over 45% in size
# In short: as §3
# [10] = qHTS RealTime-Glo MT Cell Viability Assay in HEK293 cells - 16 hour (AID 1224872)
# In short: as §2
# [11] = qHTS RealTime-Glo MT Cell Viability Assay in HepG2 cells - 8 hour (AID 1224873); also: nearly all actives have a fitted effect of over 55% in size
# In short: as §4
# [12] = qHTS RealTime-Glo MT Cell Viability Assay in HEK293 cells - 40 hour (AID 1224874); conditions: RealTime-Glo luminescence; max response: stronger effect = lower value; also: nearly all actives have a fitted effect of over 50% in size
# In short: (§5)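 qHTS format; HEK293 cells with NanoLuc/prosubstrate reagent, 37 C/5% CO2 for 5 h pre-dosing; compounds 23 nL in DMSO; luminescence at each time point reflects viable cells.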
# [13] = A CellTox Green Cytotoxicity Assay to monitor cytotoxicity in HEK293 cells - 24 hour (AID 1224875); also: nearly all actives have a fitted effect of over 45% in size
# In short: as §3
# [14] = A CellTox Green Cytotoxicity Assay to monitor cytotoxicity in HepG2 cells - 16 hour (AID 1224876); also: nearly all actives have a fitted effect of over 45% in size
# In short: (§6)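 Continuous culture of HepG2 cells with a membrane-impermeant DNA dye; rising fluorescence marks dead cells. Compound exposure lasted up to 40 h at 37 C, with reads every 8 h from 0 h.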
# [15] = qHTS RealTime-Glo MT Cell Viability Assay in HepG2 cells - 32 hour (AID 1224877); also: nearly all actives have a fitted effect of over 55% in size
# In short: as §1
# [16] = A CellTox Green Cytotoxicity Assay to monitor cytotoxicity in HepG2 cells - 24 hour (AID 1224878); also: nearly all actives have a fitted effect of over 45% in size
# In short: as §6
# [17] = qHTS RealTime-Glo MT Cell Viability Assay in HEK293 cells - 0 hour (AID 1224880)
# In short: as §5
# [18] = A CellTox Green Cytotoxicity Assay to monitor cytotoxicity in HEK293 cells - 32 hour (AID 1224881); also: nearly all actives have a fitted effect of over 40% in size
# In short: as §3
# [19] = qHTS assay to identify small molecule agonists of the estrogen related receptor (ERR) signaling pathway from Tox21 library (AID 1224849; calls by dose curve; also: nearly all actives have a fitted effect of over 15% in size); conditions: ERR reporter cell line, ONE-Glo luciferase, 18 h
# In short: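 We plated ERR reporter cells, waited 6 h, added compounds in DMSO by pin tool and incubated them 18 h at 37 C. ONE-Glo was then added and luminescence read after 30 min.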
# [20] = A CellTox Green Cytotoxicity Assay to monitor cytotoxicity in HepG2 cells - 40 hour (AID 1224879); also: nearly all actives have a fitted effect of over 40% in size
# In short: as §6
smiles,measurement,setting,value
CCC(C)(Oc1ccc(C2(c3ccc(OC(C)(CC)C(=O)O)cc3)CCCCC2)cc1)C(=O)O (stereo unspecified),Potency,[1],inactive
same,Potency,[2],inactive
same,Potency,[3],inactive
same,Potency,[4],inactive
same,Potency,[5],inactive
same,Potency,[6],inactive
same,Potency,[7],inactive
same,Potency,[8],inactive
same,Potency,[9],inactive
same,Potency,[10],inactive
same,Potency,[11],inactive
same,max response,[12],8.3%
same,Potency,[13],inactive
same,Potency,[14],inactive
same,Potency,[15],inactive
same,Potency,[16],inactive
same,Potency,[17],inactive
same,Potency,[18],inactive
CC(C)(O)CCC(C)(C)O,Potency,[1],inactive
same,Potency,[2],inactive
same,Potency,[3],inactive
same,Potency,[4],inactive
same,"activity change, positive = activation",[19]; at 92.4 µM (top of the series),-1.25%
same,Potency,[5],inactive
same,Potency,[6],inactive
same,Potency,[7],inactive
same,Potency,[8],inactive
same,Potency,[9],inactive
same,Potency,[10],inactive
same,Potency,[11],inactive
same,max response,[12],-3.66%
same,Potency,[13],inactive
same,Potency,[14],inactive
same,Potency,[16],inactive
same,Potency,[20],inactive
same,Potency,[17],inactive
same,Potency,[18],inactive
CCCCCCCCCCCCCCCCCl,activation (H2AX phosphorylation),[1],1.73% [at 31.6 µM]
same,activation,[2],0.196% [at 15.8 µM]
same,"activity change, negative = cytotoxicity",[3],2.02% [at 31.6 µM]
same,"activity, negative = inhibition",[4],15.7% [at 19 µM]
same,"activity change, positive = activation",[19]; at 19 µM (top of the series),7.84%
same,"activity change, negative = cytotoxicity",[5],5.56% [at 15.8 µM]
same,cytotoxicity,[7],1.64% [at 15.8 µM]
same,"activity change, negative = cytotoxic",[8],12.5% [at 15.8 µM]
same,cytotoxicity increase,[9],10.8% [at 15.8 µM]
same,"activity change, negative = cytotoxicity",[10],1.99% [at 15.8 µM]
same,"viability change, negative = cytotoxic",[11],0.131% [at 15.8 µM]
same,max response,[12],0.0293%
same,activity change,[13],"8.22% [at 15.8 µM, stronger effect = higher value]"
same,cytotoxicity increase,[14],3.3% [at 15.8 µM]
same,cytotoxicity,[16],2.62% [at 15.8 µM]
same,cytotoxicity increase,[20],1.26% [at 15.8 µM]
same,"activity change, negative = cytotoxicity",[17],2.19% [at 15.8 µM]
same,cytotoxicity increase,[18],8.79% [at 15.8 µM]
O=S(=O)(O)c1ccc2nc(-c3ccccc3)[nH]c2c1,Potency,[1],inactive
same,Potency,[2],inactive
same,Potency,[3],30.3 µM (active) and 22 µM (active)
same,Potency,[4],inactive
same,"activity change, positive = activation",[19]; at 42.5 µM (top of the series),2.03%
same,"activity change, positive = activation",[19]; at 92.4 µM (top of the series),-3.59%
same,Potency,[5],inactive
same,Potency,[6],inactive
same,Potency,[7],inactive
same,Potency,[8],inactive
same,Potency,[9],inactive
same,Potency,[10],inactive
same,Potency,[11],inactive
same,max response,[12],4.15% and 2.95%
same,Potency,[13],inactive
same,Potency,[14],inactive
same,Potency,[15],inactive
same,Potency,[16],inactive
same,Potency,[20],inactive
same,Potency,[17],inactive
same,Potency,[18],inactive
